Test results taken from PubChem BioAssay AID926 (National Center for Advancing Translational Sciences (NCATS), 2007).
The campaign covered roughly 73,000 compounds. About 350 (0.48%) were called active. Another 17% or so got no clear call; they are omitted. Calls follow the shape of the dose curve; as a rule, active = well fitted activation curve with a large enough effect in the main read-out, with a control signal flat (not every such curve was filed as active); inconclusive = small, poorly fitted or top-dose-only effect, or a change in a side signal; inactive = no such curve, though single readings can be large or run the other way; reference of the percent scale not stated here. Many of the other results were omitted from the sample, so actives are more common in it than they were.

Key:
[1] = qHTS Assay for Agonists of the Thyroid Stimulating Hormone Receptor; details: HEK293-CNG-TSHR cells, membrane potential dye, cAMP; measured here: parental cells max response;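 also: the control signal comes from parental cells without the receptor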
How it was run: (§1)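 HEK 293 cells stably expressing TSHR and a modified CNG channel, with CNG-only parental cells as counterscreen, were preloaded 60 min at room temperature with membrane potential dye containing 100 uM RO 20-1724. Compound exposure was 30 min, and depolarization was read as fluorescence at 590 nm.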

[2] = biological target: Thyrotropin receptor (Homo sapiens) (UniProt P16473); test: as above; details: HEK293-CNG-TSHR cells (CNG channel as cAMP sensor), membrane potential dye, cAMP; series mostly up to 57.1 µM
How it was run: as §1
Potency is read from the fitted curve at half-maximal effect.

Thyrotropin receptor (Homo sapiens), sequence (P16473 whole entry, looked up): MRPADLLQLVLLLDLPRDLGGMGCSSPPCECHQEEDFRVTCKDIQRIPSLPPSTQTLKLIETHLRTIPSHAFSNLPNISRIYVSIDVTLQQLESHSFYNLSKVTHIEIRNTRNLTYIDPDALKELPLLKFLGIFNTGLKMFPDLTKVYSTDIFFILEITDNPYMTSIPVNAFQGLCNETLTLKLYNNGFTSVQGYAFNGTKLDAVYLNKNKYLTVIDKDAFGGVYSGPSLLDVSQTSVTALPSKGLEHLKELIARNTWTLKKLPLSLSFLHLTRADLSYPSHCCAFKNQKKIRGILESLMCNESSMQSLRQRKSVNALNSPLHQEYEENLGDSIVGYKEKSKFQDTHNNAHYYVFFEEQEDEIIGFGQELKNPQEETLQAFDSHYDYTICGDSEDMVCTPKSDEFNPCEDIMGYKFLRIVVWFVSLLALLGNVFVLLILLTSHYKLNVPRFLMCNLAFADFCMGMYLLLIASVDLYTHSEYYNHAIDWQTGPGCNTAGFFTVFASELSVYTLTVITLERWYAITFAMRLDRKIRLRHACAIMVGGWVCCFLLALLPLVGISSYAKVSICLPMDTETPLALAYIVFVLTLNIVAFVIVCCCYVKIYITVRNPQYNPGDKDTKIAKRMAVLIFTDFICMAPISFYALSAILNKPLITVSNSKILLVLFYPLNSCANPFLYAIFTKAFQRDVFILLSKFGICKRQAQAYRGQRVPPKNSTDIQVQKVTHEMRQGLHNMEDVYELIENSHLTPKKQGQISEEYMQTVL

SMILES	activation [1]	Potency [2]	activation [2]
CCC[C@@H]1C[C@@]1(CCC)C(NC(=O)c1ccc(-c2ccccc2)cc1)c1cccc(Cl)c1 (stereo partly drawn)	-2.94%	inactive	–
CCCCCCN(C(=O)CCCCCN1C(=O)NC(c2ccc(C(F)(F)F)cc2)C(C(=O)OCc2ccccc2)=C1C)C(C(=O)NCCCC)c1ccc(OCC(=O)OC)c(C(=O)OC)c1 (stereo not drawn)	18.9%	inactive	–
COc1ccc(O)c(C=Nc2cc(C)on2)c1	-5.94%	inactive	–
O=C(O)CCC(=O)N(Cc1cccs1)Cc1cccs1	4.58%	inactive	–
O=c1c(-c2ccc(F)c(F)c2)nc2cncnc2n1-c1ccccc1	19.9%	inactive	–
CCOC(=O)c1cnc2sccn2c1=O	5.11%	inactive	–
c1nc(COc2nsnc2N2CCOCC2)cs1	-7.01%	inactive	–
C[C@@H](c1ccccc1)N1C(=O)[C@H]2[C@H]3[C@H](O)[C@H](O)C/C(=N/OC[C@@H](O)COCc4ccco4)[C@@H]3CC[C@@H]2C1=O	5.7%	–	-3.6% [at 11.4 µM] (inactive)
COc1ccc(/C=C/NC(=O)c2ccc(OC)cc2)cc1	-3.02%	–	-7.55% [at 11.4 µM] (inactive)
COCc1cc(C)nc(Nc2cc(C)ccc2C)c1C#N	18.4%	inactive	–
COc1ccc(COC(=O)N/N=C2/C[C@@H](O)[C@@H](O)[C@@H]3[C@@H]4C(=O)N([C@@H](C)c5ccccc5)C(=O)[C@H]4CC[C@@H]23)cc1	-0.62%	–	0.427% [at 11.4 µM] (inactive)
COc1ccc(OC)c(NC(=O)CSc2nc(N)c(-c3ccccc3)c(=O)[nH]2)c1	9.04%	25.1 µM (active)	–
Cc1ccc(CCn2c3c(c4ccccc42)CN(C)CC3)cn1	19.4%	inactive	–
Cc1cc(N=CC2=C(O)CCCC2=O)no1	5.56%	inactive	–
Cc1ccc(NC(=O)N2CCC(C(=O)NCc3ccc(F)cc3)CC2)cc1	-2.62%	inactive	–
CC(=O)N1[C@H](C)C=C[C@]1(Cc1ccccc1)C(=O)NCc1ccccn1	7.85%	inactive	–
CNC(=O)c1c(NC(=O)c2ccc(S(=O)(=O)N3CCOCC3)cc2)sc2c1CCC2	0.0362%	inactive	–
c1ccc2nc(C3=NCCN3)cnc2c1	-2.21%	inactive	–
CC(=O)OCC1OC(C#CCCCc2ccccc2)C=CC1OC(C)=O (stereo not drawn)	-0.905%	–	0.607% [at 11.4 µM] (inactive)
Nc1ccccc1N	-14.7%	inactive	–
COc1ccc(-c2nc(-c3ccccc3)no2)c(OC)c1	7.25%	inactive	–
CN1CCN(c2ncc3nc(-c4ccc(Cl)cc4)c(=O)n(-c4ccccc4)c3n2)CC1	-23%	inactive	–

SMILES	activation [1]	Potency [2]	activation [2]
CC(C)(C)c1ccc(OC2C=CC(C#Cc3ccccc3)OC2CO)cc1 (stereo not drawn)	12.6%	–	1.96% [at 11.4 µM] (inactive)
COC(=O)C1(C)C=CCN1C(=O)c1ccccc1 (stereo not drawn)	22%	inactive	–
CCc1cc(=O)oc2cc(C)cc(OC(C)C(=O)O)c12 (stereo not drawn)	10.3%	inactive	–
O=C(CC(Cc1ccccc1)C(=O)O)NCCc1ccc2c(c1)OCO2 (stereo not drawn)	9.45%	inactive	–
CCCCCCn1c(SCC(=O)c2ccccc2)nc2c1c(=O)[nH]c(=O)n2C	-2.08%	–	3.88% [at 11.4 µM] (inactive)
N#Cc1cccc(CSc2nnc(CCCO)n2-c2ccccc2)c1	-1.39%	inactive	–
CCC(Sc1nncn1C)C(=O)Nc1nnc(-c2ccc(Cl)cc2)s1 (stereo not drawn)	-6.53%	inactive	–
COc1ccc(C2SCCN2S(=O)(=O)c2ccccc2)cc1OC (stereo not drawn)	15.1%	31.6 µM (active)	–
c1ccc(COc2nsnc2N2CCOCC2)cc1	27.1%	31.6 µM (active)	–
CSc1ccc(Cl)c(C(=O)OCC(=O)N2CC(C)OC(C)C2)c1 (stereo not drawn)	6.62%	inactive	–
Cc1ccc2nc(-c3ccccc3)cc(C(=O)O)c2c1	-5.12%	inactive	–
Cc1occc1C(=O)N1CCCc2ccccc21	23.6%	inactive	–
O=C(OCC(COC(=O)c1ccccc1)(COC(=O)c1ccccc1)COC(=O)c1ccccc1)c1ccccc1	20%	inactive	–
O=C(O)CS(=O)c1ccc2c3c(cccc13)C(=O)c1ccccc1-2 (stereo not drawn)	-9.79%	–	-5.26% [at 11.4 µM] (inactive)
O=C(Cc1nn[nH]n1)NCCC1=CCCCC1	15.8%	inactive	–
Cc1cc(C)cc(C#CC2C=CC(Oc3ccc(C4CCCC4)cc3)C(CO)O2)c1 (stereo not drawn)	16.7%	–	5.07% [at 11.4 µM] (inactive)
O=C(Nc1ncccn1)c1cccs1	2.1%	inactive	–
c1ccc2c(Nc3ccncc3)nc(-c3ccc4c(c3)OCO4)nc2c1	-4.18%	inactive	–
Cc1nc2cnc(N3CCNCC3)nc2n(CCc2ccccc2)c1=O	9.57%	inactive	–
CCCC(Cl)CCCC(Cl)CCC(Cl)CCC(Cl)CCC(Cl)CCCC(Cl)CCC (stereo not drawn)	3.46%	inactive	–
O=C(Cn1nnc(-c2ccccc2)n1)NCc1ccc2c(c1)OCO2	12.1%	inactive	–
O=C(COc1ccccc1)NCc1ccc2c(c1)OCO2	27.1%	inactive	–
